Test [1] has as its target Lysosomal acid glucosylceramidase (Homo sapiens) (UniProt P04062). Briefly: Glucocerebrosidase-p2 (AID 348; in the data active = potency below about 10 µM; note: potency is the fitted concentration of half-maximal effect). The following applies: purified GBA, blue fluorogenic substrate, 40 min. An outline of the steps: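 Compounds titrated from 0.6 nM upwards against 0.2 nM enzyme in pH 5.9 citric acid/KH2PO4, taurocholate, tween-20; blue fluorogenic substrate 80 uM, 40 min room temperature, stopped and read Ex 365/Em 440 for AC50.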

Test [2] in a line: AP1 Signaling Pathway (AID 357).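 Note: ME-180 reporter cells stimulated with EGF at its EC50 level; % is set by controls: 0 for no effect and ±100 for the full control effect.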 The following applies: ME-180 AP-1-bla reporter, EGF-induced, beta-lactamase ratio, 5 h; at 7.69 µM (top of the series) unless noted. A digest of the protocol: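 In this screen, ME-180 cells in Opti-MEM with 0.5% dialyzed FBS received EC50 EGF and compound titrations for 5 h. AP-1 reporter beta-lactamase was detected via CCF4 ratio, giving AC50 for positive and negative modulators.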

Test [3] has as its target Cytochrome P450 1A2 (Homo sapiens) (UniProt P05177). The test can be described thus: p450-cyp1a2 (AID 410; calls by dose curve; note: potency is the fitted concentration of half-maximal effect). The following applies: recombinant CYP1A2, luciferin-ME demethylation, luminescence; series mostly up to 11.4 µM. A digest of the protocol: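 Human CYP1A2 (20nM) demethylated Luciferin-ME at its Km (100uM) in 100mM KPO4. After 10 min compound preincubation, NADPH regeneration ran the reaction 60 min at room temperature. Luciferin was read by luminescence, normalized to 57 uM furafylline.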

The nature of test [4]: NFAT Signaling Pathway (AID 444).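 Note: carbachol stimulus at about its EC50 of 1 µM final; % is set by controls: 0 for no effect and ±100 for the full control effect.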 The following applies: Jurkat NFAT-bla M1, carbachol, beta-lactamase ratio, 5 h; at 7.69 µM (top of the series) unless noted. An outline of the steps: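 Jurkat cells carrying an NFAT-driven β-lactamase reporter and co-transfected muscarinic M1 receptor were treated with compound plus carbachol (1 uM final, an EC50 level) for 5 h at 37 °C. CCF4 loading followed for 1 h at RT; 460/530 nm ratio gave %activity.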

The nature of test [5]: Stat Signaling Pathway (AID 446).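 Note: ME-180 cervical cancer cells given 40 pM IL-6 alongside compound; SIE-controlled beta-lactamase reporter measured as 460/530 nm FRET emission ratio; % is set by controls: 0 for no effect and ±100 for the full control effect.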 The following applies: ME-180 SIE beta-lactamase reporter, IL-6 stimulated, 5 h; at 7.69 µM (top of the series) unless noted. An outline of the steps: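 Reporter line: ME-180 cervical carcinoma, SIE-beta-lactamase. Treatment: compound with 40 pM IL-6, 5 hrs, 37 C, in low-serum OPTI-MEM with 10 mM HEPES pH 7.3. Detection: 460/530 nm fluorescence.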

Test [6] addresses Glucocorticoid receptor (Homo sapiens) (UniProt P04150). Briefly: GR-GFP Redistribution (AID 450;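 active = compounds whose dose series gives a full or clear partial fitted curve of increased nuclear translocation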; note: potency is the fitted concentration of half-maximal effect). The following applies: U2OS GR-GFP nuclear translocation, laser cytometry, 2 h.
The target is the same in test [7]. Briefly: GR-EFC Redistribution (AID 451; calls by dose curve; note: potency is the fitted concentration of half-maximal effect). The following applies: CHO-K1 GR-EFC translocation, beta-gal luminescence, 2 h. A digest of the protocol: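 CHO-K1 cells stably expressing nuclear-localized β-gal enzyme acceptor and GR fused C-terminally to the enzyme donor fragment; ligand-driven nuclear translocation restores β-gal by complementation. Compounds titrated up to 46 uM final, 2 h at 37 °C; luminescence read.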

Test [8] concerns the target Mitogen-activated protein kinase 10 (Mus musculus) (UniProt Q61831). Briefly: JNK3 AlphaScreen Assay (AID 530).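 Note: kinase came from lysate of stimulated human HepG2 cells; signal reports phosphorylation of biotinylated GST-cJun 1-79 at Ser73 with 10 µM ATP; % is set by controls: 0 for no effect and ±100 for the full control effect.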 The following applies: JNK3 lysate, c-Jun phosphorylation; series mostly up to 11.4 µM. A digest of the protocol:
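JNK3 came from HepG2 lysates pre-activated with IL-1beta and TNF-alpha and phosphorylated biotinylated GST-cJun (1-79) at 10 uM ATP, pH 7.6, room temperature. Compounds were titrated. AlphaScreen signal used anti-phospho-cJun (Ser73) antibody.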

Test [9] addresses 3',5'-cyclic-AMP phosphodiesterase 4B (Homo sapiens) (UniProt Q07343). The test can be described thus: qHTS Assay for Inhibitors of PDE-IV (AID 607; active = well fitted activation curve with a large enough effect in the main read-out, with a control signal flat, not every such curve was filed as active; note: % of control where 0% means no effect). The following applies: HEK293 ACTOne CNG channel cells, membrane potential fluorescence; series mostly up to 22.9 µM. A digest of the protocol: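 Cell-based read-out of cAMP via a modified cyclic nucleotide-gated channel and membrane potential dye (535/590 nm) in HEK293 cells expressing PDE4 endogenously. Compounds tested up to 22.9 uM final; 100 uM RO 20-1724 reference.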
A general note: qHTS replaces the single test concentration by a dilution series.

Test [10] has as its target Cytochrome P450 2C19 (Homo sapiens) (UniProt P33261). Briefly: qHTS Assay for Inhibitors and Substrates of Cytochrome P450 2C19 (AID 899; active = well fitted inhibition curve with a large enough effect; note: nearly all actives have a fitted effect of over 60% in size; note: potency is the fitted concentration of half-maximal effect). The following applies: recombinant CYP2C19, luciferin-H EGE luminescence; series mostly up to 11.4 µM. A digest of the protocol:
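Human CYP2C19 (5nM) with Luciferin-H EGE at 10uM (its KM) in 50mM KPO4 was preincubated with compound for 10 min at 37C. NADPH regeneration started a 60 min 37C reaction. Luciferin was read by luminescence, normalized to 57uM ketoconazole.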

A number with no mark means an inactive call. Inconclusive results are not listed. Activity calls are given as the source filed them. Unless noted, calls come from the whole dose curve; as a rule, active = well fitted curve in either direction with a large enough effect (not every such curve was filed as active); inconclusive = small, poorly fitted or top-dose-only effect, or another doubt; inactive = flat fitted curve, though single readings scatter.

Chain of Glucocorticoid receptor (Homo sapiens) (P04150 whole entry, looked up, the tested form may be a part): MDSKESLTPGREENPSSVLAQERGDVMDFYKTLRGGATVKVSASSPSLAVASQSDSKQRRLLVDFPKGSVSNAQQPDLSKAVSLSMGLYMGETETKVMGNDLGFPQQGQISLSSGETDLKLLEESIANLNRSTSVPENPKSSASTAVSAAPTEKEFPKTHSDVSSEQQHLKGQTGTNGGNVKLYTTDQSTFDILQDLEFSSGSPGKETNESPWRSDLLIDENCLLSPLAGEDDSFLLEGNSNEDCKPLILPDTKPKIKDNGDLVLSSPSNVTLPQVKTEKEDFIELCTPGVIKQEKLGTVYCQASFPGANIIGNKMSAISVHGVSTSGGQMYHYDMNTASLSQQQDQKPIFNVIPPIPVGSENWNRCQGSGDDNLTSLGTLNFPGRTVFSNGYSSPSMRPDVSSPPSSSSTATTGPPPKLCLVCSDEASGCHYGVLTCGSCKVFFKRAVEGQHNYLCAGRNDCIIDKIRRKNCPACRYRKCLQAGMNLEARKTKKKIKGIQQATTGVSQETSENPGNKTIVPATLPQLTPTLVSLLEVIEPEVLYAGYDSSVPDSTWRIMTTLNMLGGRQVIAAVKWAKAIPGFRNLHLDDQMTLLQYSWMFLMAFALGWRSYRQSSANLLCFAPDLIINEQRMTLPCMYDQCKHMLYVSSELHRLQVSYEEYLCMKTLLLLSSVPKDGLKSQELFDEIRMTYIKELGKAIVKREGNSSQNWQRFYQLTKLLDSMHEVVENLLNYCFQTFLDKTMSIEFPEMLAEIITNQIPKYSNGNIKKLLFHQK
Chain of Cytochrome P450 2C19 (Homo sapiens) (P33261 whole entry, looked up): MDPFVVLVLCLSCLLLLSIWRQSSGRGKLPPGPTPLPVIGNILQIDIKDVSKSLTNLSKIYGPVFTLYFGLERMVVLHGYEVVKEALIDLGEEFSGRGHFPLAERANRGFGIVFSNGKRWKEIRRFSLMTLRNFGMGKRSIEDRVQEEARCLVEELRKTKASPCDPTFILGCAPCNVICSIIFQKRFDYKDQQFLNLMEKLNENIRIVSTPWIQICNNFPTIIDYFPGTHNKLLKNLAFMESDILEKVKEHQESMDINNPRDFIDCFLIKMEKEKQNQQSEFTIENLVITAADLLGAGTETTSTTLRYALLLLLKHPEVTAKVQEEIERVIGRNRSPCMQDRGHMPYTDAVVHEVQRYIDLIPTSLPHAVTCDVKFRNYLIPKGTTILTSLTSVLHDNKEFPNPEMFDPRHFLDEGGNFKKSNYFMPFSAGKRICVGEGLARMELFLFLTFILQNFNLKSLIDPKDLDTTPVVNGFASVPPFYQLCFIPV
Chain of Lysosomal acid glucosylceramidase (Homo sapiens) (P04062 whole entry, looked up): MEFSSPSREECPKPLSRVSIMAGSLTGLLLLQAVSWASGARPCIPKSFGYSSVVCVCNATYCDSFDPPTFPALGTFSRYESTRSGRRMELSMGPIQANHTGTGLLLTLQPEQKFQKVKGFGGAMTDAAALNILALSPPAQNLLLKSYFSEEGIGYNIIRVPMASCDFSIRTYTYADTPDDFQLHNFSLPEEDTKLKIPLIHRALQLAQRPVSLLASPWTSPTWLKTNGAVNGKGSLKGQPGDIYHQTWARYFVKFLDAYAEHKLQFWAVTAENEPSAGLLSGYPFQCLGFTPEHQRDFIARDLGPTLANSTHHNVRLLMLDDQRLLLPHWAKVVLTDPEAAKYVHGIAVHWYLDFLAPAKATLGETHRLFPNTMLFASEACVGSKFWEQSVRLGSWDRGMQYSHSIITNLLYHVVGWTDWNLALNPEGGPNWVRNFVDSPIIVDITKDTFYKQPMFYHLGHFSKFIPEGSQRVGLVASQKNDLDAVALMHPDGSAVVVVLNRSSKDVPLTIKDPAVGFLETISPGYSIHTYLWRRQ
Chain of 3',5'-cyclic-AMP phosphodiesterase 4B (Homo sapiens) (Q07343 whole entry, looked up): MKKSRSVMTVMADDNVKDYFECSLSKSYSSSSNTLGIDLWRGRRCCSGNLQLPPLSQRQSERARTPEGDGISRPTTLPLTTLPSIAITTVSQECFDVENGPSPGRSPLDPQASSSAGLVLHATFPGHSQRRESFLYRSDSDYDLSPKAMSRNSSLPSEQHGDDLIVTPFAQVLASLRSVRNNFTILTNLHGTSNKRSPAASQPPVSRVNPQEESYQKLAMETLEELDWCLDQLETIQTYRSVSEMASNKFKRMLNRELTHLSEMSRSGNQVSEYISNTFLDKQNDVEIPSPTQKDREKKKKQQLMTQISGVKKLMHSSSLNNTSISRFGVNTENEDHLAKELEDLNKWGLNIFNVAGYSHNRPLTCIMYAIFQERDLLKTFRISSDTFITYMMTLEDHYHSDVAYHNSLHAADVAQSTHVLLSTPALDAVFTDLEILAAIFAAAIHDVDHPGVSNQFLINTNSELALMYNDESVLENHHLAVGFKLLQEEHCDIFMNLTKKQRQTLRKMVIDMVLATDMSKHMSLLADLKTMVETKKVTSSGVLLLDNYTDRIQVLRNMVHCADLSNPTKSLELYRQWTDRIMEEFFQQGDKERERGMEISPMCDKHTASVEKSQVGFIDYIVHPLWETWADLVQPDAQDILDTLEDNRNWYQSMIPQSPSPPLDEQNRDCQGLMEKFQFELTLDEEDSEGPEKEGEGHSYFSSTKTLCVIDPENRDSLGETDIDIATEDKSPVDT
Chain of Cytochrome P450 1A2 (Homo sapiens) (P05177 whole entry, looked up): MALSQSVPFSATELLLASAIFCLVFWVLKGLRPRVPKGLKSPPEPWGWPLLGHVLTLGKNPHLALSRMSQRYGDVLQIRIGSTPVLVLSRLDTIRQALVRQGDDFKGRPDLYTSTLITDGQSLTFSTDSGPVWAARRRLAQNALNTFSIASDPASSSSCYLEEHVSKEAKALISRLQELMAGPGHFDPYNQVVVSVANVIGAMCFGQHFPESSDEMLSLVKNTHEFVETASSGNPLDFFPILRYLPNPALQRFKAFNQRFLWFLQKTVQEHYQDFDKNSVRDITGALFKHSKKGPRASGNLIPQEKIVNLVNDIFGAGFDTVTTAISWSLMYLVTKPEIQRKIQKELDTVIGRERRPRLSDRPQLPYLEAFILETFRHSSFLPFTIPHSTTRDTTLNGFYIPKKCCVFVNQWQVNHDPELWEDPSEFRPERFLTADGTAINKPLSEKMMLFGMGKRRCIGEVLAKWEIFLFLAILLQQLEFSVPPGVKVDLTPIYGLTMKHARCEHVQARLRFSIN

`N=C(N)SCCCN`: the Potency in test [1] was greater than 11.4 µM; in test [3] it was 6.31 µM (active); in test [6], greater than 46 µM; in [7] it was greater than 9.22 µM. The activity change, negative = inhibition in test [2] is 2.32%; in test [4], 3.8%. For the same compound, in test [5], the activity, negative = inhibition is 5.52%. Further, the Potency result in [8], in test [9] and in test [10] was “inactive” each time.

Turning to `Cn1c(=O)c2[nH]c(CCCCC(=O)O)nc2n(C)c1=O`, the Potency in test [1] was greater than 11.4 µM; in test [3], 0.794 µM (active); in [6], greater than 46 µM; in test [7], greater than 9.22 µM. Moreover, the activity change, negative = inhibition in test [2] is 1.28%; in [4], 6.73%. Moreover, in [5], the activity, negative = inhibition was 1.27%. The Potency entry in test [8], in test [9] and in test [10] was “inactive” in each case.

As for `O=[N+]([O-])c1cc(Cc2cc([N+](=O)[O-])c3cccnc3c2O)c(O)c2ncccc12`, the Potency in [1] was greater than 11.4 µM; in [6] it was greater than 46 µM; in [7], greater than 9.22 µM; in test [10] it was 2.51 µM (active). For the same compound, the activity change, negative = inhibition in test [2] is 18.2%; in [3] it was -31.1% [at 2.29 µM]; in test [4] it was -16.4%. In addition, in test [5], the activity, negative = inhibition was -1.87%. Further, the Potency result in test [8] and in test [9] was “inactive” throughout.

Turning to `O=C(CCN1CCCCC1)N1CCc2c([nH]c3ccccc23)[C@H]1c1cccnc1`, the Potency in test [1] is greater than 11.4 µM; in test [6], greater than 46 µM; in test [7], greater than 9.22 µM. The activity change, negative = inhibition in [2] was 4.71%; in [3], -19.7% [at 2.29 µM]; in test [4] it was -15.8%. The activity, negative = inhibition in [5] is -6.32%. For the same compound, the Potency entry in [8], in [9] and in [10] was “inactive” each time.

For `CS[C@]12C(=O)C[C@]3(C)[C@@H](CC[C@@]3(O)C(=O)CO)[C@@H]1CCC1=CC(=O)CC[C@]12C`, the Potency is greater than 11.4 µM in [1], greater than 46 µM in test [6], greater than 9.22 µM in [7] and 3.16 µM (active) in [10]. Besides, the activity change, negative = inhibition is 0.905% in test [2], -24.3% [at 2.29 µM] in test [3] and 1.52% in test [4]. Moreover, the activity, negative = inhibition in [5] is -2.04%. The Potency entry in test [8] and in [9] was “inactive” in each case.

`O=C(O)CC1(CC(=O)O)Nc2ccccc2SC1=O`: the results for the Potency in test [1], in [6] and in test [7] were greater than 11.4 µM, greater than 46 µM and greater than 9.22 µM, respectively. Moreover, the activity change, negative = inhibition is -1.59% in test [2], 2% [at 2.29 µM] in [3] and 5.68% in test [4]. Besides, the activity, negative = inhibition in [5] was 2.07%. Also, the Potency result in test [8], in [9] and in test [10] was “inactive” in each case.

Consider `C=C1CCO[C@@]2([C@H](O)[C@@](C)(O)CO)NC(=O)[C@]1(O)NC2=O`, for which the Potency in test [1] was greater than 11.4 µM; in [6], greater than 46 µM; in test [7] it was greater than 9.22 µM. Moreover, the activity change, negative = inhibition is 5.8% in test [2], -4% [at 2.29 µM] in test [3] and -4.59% in test [4]. In test [5], the activity, negative = inhibition is 2.56%. The Potency entry in test [8], in test [9] and in [10] was “inactive” throughout.

Take `COc1ccc2cc(C(=O)CCC(=O)O)ccc2c1`: the Potency is greater than 11.4 µM in test [1]; 0.794 µM (active) in test [3]; greater than 46 µM in [6]; greater than 9.22 µM in test [7]; 2 µM (active) in [10]. In addition, the activity change, negative = inhibition in [2] was 1.75%; in test [4] it was 19.6%. The activity, negative = inhibition in test [5] was 6.44%. Further, the Potency entry in test [8] and in test [9] was “inactive” in each case.

Consider `CN(C)CCNc1ccccn1`, for which the Potency in test [1] was greater than 11.4 µM; in test [6], greater than 46 µM; in test [7], greater than 9.22 µM. The activity change, negative = inhibition in test [2] was -8.09%; in test [4] it was 12.6%. In addition, the Potency entry in test [3], in test [8], in [9] and in test [10] was “inactive” throughout. Moreover, the activity, negative = inhibition in test [5] was 3.69%.

Consider `CN(C)c1ccc(C(=C2C=CC(=[N+](C)C)C=C2)c2c(O)c(S(=O)(=O)O)cc3cc(S(=O)(=O)O)ccc23)cc1`, for which the Potency in test [1] was greater than 11.4 µM; in test [3], 3.98 µM (active); in [6], greater than 46 µM; in [7], greater than 9.22 µM. Also, the activity change, negative = inhibition in [2] is 3.1%; in [4], -12.3%. Besides, the activity, negative = inhibition in test [5] was 4.39%. The Potency entry in test [8], in [9] and in test [10] was “inactive” throughout.

With `CCCn1cnc2c(SCC(=O)O)nc(N)nc21`, the figures for the Potency in test [1], in test [6] and in [7] were greater than 11.4 µM, greater than 46 µM and greater than 9.22 µM, respectively. Moreover, the activity change, negative = inhibition in [2] was 0.287%; in test [4] it was -8.4%. Moreover, the Potency result in test [3], in test [8], in test [9] and in test [10] was “inactive” each time. Also, the activity, negative = inhibition in test [5] was -4.97%.

`N/C(CC(=O)Nc1cc(C(F)(F)F)ccc1Cl)=N\O`: the Potency in test [1] is greater than 11.4 µM; in [3], 1.58 µM (active); in [6], greater than 46 µM; in test [7] it was greater than 9.22 µM. Further, the activity change, negative = inhibition in [2] was -3.52%; in test [4], 11.5%. The activity, negative = inhibition in test [5] was -1.63%. Besides, the Potency result in test [8], in [9] and in [10] was “inactive” in each case.

`O[C@@H]1[C@@H](OCc2ccccc2)OC[C@H](O)[C@@H]1O`: the Potency was greater than 11.4 µM in test [1], greater than 46 µM in test [6] and greater than 9.22 µM in [7]. The activity change, negative = inhibition is 17.3% in test [2] and -8.65% in [4]. The Potency entry in test [3], in test [8], in test [9] and in test [10] was “inactive” throughout. Also, in [5], the activity, negative = inhibition is 4.2%.

As for `CN(C)CCN(c1ccccn1)c1ccccn1`, the Potency in test [1] is greater than 11.4 µM; in [6], greater than 46 µM; in test [7], greater than 9.22 µM. Also, the activity change, negative = inhibition in test [2] was 11.2%; in test [4], 7.47%. For the same compound, the Potency entry in test [3], in [8], in test [9] and in test [10] was “inactive” each time. The activity, negative = inhibition in test [5] was 11.4%.

These data come from PubChem BioAssay (NCATS).
